Results published in PubChem BioAssay AID1159580 (chemical genetic matrix, 2015).
The campaign covered roughly 5,500 compounds. About 2,000 (36%) were called active. Not shown: some 18% with an inconclusive outcome. Cut-off read from the data, not from the text of the source: active = normalized growth mostly below about 0.91 (no sharp cut-off); inconclusive = no clear call, values can overlap the other calls; inactive = mostly above about 0.92. The list shows a part of the results.

Assay: chemical genetic growth profiling, strain panel (AID 1159580);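 note: tested at 20 µM; growth read once vehicle control cultures reached saturation at 30 °C; 1 = growth at the plate median or of vehicle wells; lower values mean less growth of the strain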
Settings: growth OD
[1] = S. cerevisiae deletion strains, locus YDL101C, strain DUN1, active compounds read low
[2] = S. cerevisiae deletion strains, locus YHR030C, strain SLT2, active compounds read low

Measured: normalized growth

CC(C)(C)c1cc(C(C)(C)C)n(-c2ccc([N+](=O)[O-])cc2)n1
inactive: S. cerevisiae deletion strains, locus YAL013W, strain DEP1, active compounds read low 1.02 | S. cerevisiae deletion strains, locus YBR229C, strain ROT2, active compounds read low 1.01 | S. cerevisiae deletion strains, locus YCL061C, strain MRC1, active compounds read low 0.994 | [1] 1.01 | S. cerevisiae deletion strains, locus YDR150W, strain NUM1, active compounds read low 0.991 | S. cerevisiae deletion strains, locus YEL061C, strain CIN8, active compounds read low 1.02 | S. cerevisiae deletion strains, locus YGR078C, strain PAC10, active compounds read low 1.01 | [2] 1.06 | S. cerevisiae deletion strains, locus YHR087W, strain rtc3, active compounds read low 1.01 | S. cerevisiae deletion strains, locus YJL187C, strain SWE1, active compounds read low 1 | S. cerevisiae deletion strains, locus YJR043C, strain POL32, active compounds read low 1.02 | S. cerevisiae deletion strains, locus YJR075W, strain HOC1, active compounds read low 0.997 | S. cerevisiae deletion strains, locus YKL190W, strain CNB1, active compounds read low 0.998 | S. cerevisiae deletion strains, locus YLR039C, strain RIC1, active compounds read low 1.04 | S. cerevisiae deletion strains, locus YLR058C, strain SHM2 (second series), active compounds read low 1.01 | S. cerevisiae deletion strains, locus YLR085C, strain ARP6, active compounds read low 1.01 | S. cerevisiae deletion strains, locus YLR262C, strain YPT6, active compounds read low 1.01 | S. cerevisiae deletion strains, locus YML094W, strain GIM5, active compounds read low 1.04 | S. cerevisiae deletion strains, locus YMR219W, strain ESC1, active compounds read low 1 | S. cerevisiae deletion strains, locus YMR263W, strain SAP30, active compounds read low 0.999 | S. cerevisiae deletion strains, locus YMR307W, strain GAS1, active compounds read low 0.995 | S. cerevisiae deletion strains, locus YNL153C, strain GIM3, active compounds read low 1 | S. cerevisiae deletion strains, locus YNL298W, strain CLA4 (second series), active compounds read low 1.05 | S. cerevisiae deletion strains, locus YNL322C, strain KRE1, active compounds read low 1 | S. cerevisiae deletion strains, locus YNR030W, strain Alg12, active compounds read low 1.04 | S. cerevisiae deletion strains, locus YOL006C, strain TOP1, active compounds read low 1.06 | S. cerevisiae deletion strains, locus YPL055C, strain LGE1, active compounds read low 1.04 | S. cerevisiae deletion strains, locus YPL241C, strain CIN2, active compounds read low 1.07 | S. cerevisiae deletion strains, locus YPR135W, strain CTF4, active compounds read low 1.03 | S. cerevisiae strains, strain wild type, active compounds read low 1.01

CN(C)c1nc(=S)ss1
inactive: S. cerevisiae deletion strains, locus YBL105C, strain PKC1, active compounds read low 0.91 | [1] 0.937 | S. cerevisiae deletion strains, locus YFR003C, strain YPI1, active compounds read low 0.905 | S. cerevisiae deletion strains, locus YFR028C, strain CDC14, active compounds read low 0.894 | S. cerevisiae deletion strains, locus YJL128C, strain PBS2, active compounds read low 0.876 | S. cerevisiae deletion strains, locus YPR106W, strain ISR1, active compounds read low 0.934 | S. cerevisiae deletion strains, locus YPR111W, strain DBF20, active compounds read low 0.913 | S. cerevisiae deletion strains, strain NNK1, active compounds read low 0.921
active: S. cerevisiae deletion strains, locus YAR019C, strain CDC15, active compounds read low 0.83 | S. cerevisiae deletion strains, locus YBR135W, strain CKS1, active compounds read low 0.865 | S. cerevisiae deletion strains, locus YBR136W, strain MEC1, active compounds read low 0.883 | S. cerevisiae deletion strains, locus YBR160W, strain CDC28, active compounds read low 0.882 | S. cerevisiae deletion strains, locus YDL017W, strain CDC7, active compounds read low 0.896 | S. cerevisiae deletion strains, locus YDL028C, strain MPS1, active compounds read low 0.839 | S. cerevisiae deletion strains, locus YDL108W, strain KIN28, active compounds read low 0.878 | S. cerevisiae deletion strains, locus YDL132W, strain cdc53, active compounds read low 0.687 | S. cerevisiae deletion strains, locus YDL214C, strain PRR2, active compounds read low 0.332 | S. cerevisiae deletion strains, locus YDR052C, strain DBF4, active compounds read low 0.886 | S. cerevisiae deletion strains, locus YDR054C, strain cdc34, active compounds read low 0.569 | S. cerevisiae deletion strains, locus YDR226W, strain ADK1, active compounds read low 0.865 | S. cerevisiae deletion strains, locus YDR477W, strain SNF1, active compounds read low 0.319 | S. cerevisiae deletion strains, locus YER123W, strain YCK3, active compounds read low 0.186 | S. cerevisiae deletion strains, locus YER133W, strain GLC7, active compounds read low 0.211 | S. cerevisiae deletion strains, locus YFL009W, strain cdc4, active compounds read low 0.732 | S. cerevisiae deletion strains, locus YFL029C, strain CAK1, active compounds read low 0.747 | S. cerevisiae deletion strains, locus YFR019W, strain FAB1, active compounds read low 0.221 | S. cerevisiae deletion strains, locus YGR040W, strain KSS1, active compounds read low 0.47 | S. cerevisiae deletion strains, locus YGR052W, strain FMP48, active compounds read low 0.349 | S. cerevisiae deletion strains, locus YGR092W, strain DBF2, active compounds read low 0.111 | [2] 0.576 | S. cerevisiae deletion strains, locus YHR079C, strain IRE1, active compounds read low 0.204 | S. cerevisiae deletion strains, locus YHR082C, strain KSP1, active compounds read low 0.464 | S. cerevisiae deletion strains, locus YHR205W, strain SCH9, active compounds read low 0.493 | S. cerevisiae deletion strains, locus YIL147C, strain SLN1, active compounds read low 0.825 | S. cerevisiae deletion strains, locus YJL095W, strain BCK1, active compounds read low 0.327 | S. cerevisiae deletion strains, locus YJL157C, strain FAR1, active compounds read low 0.199 | S. cerevisiae deletion strains, locus YJR016C, strain ILV3, active compounds read low 0.715 | S. cerevisiae deletion strains, locus YJR066W, strain TOR1 (second series), active compounds read low 0.262 | S. cerevisiae deletion strains, locus YJR066W, strain TOR1, active compounds read low 0.324 | S. cerevisiae deletion strains, locus YKL048C, strain ELM1, active compounds read low 0.228 | S. cerevisiae deletion strains, locus YKL067W, strain YNK1, active compounds read low 0.197 | S. cerevisiae deletion strains, locus YKL101W, strain HSL1, active compounds read low 0.205 | S. cerevisiae deletion strains, locus YKL193C, strain SDS22, active compounds read low 0.84 | S. cerevisiae deletion strains, locus YKL203C, strain TOR2, active compounds read low 0.342 | S. cerevisiae deletion strains, locus YLR113W, strain HOG1, active compounds read low 0.351 | S. cerevisiae deletion strains, locus YLR133W, strain CKI1, active compounds read low 0.232 | S. cerevisiae deletion strains, locus YLR403W, strain SFP1, active compounds read low 0.116 | S. cerevisiae deletion strains, locus YML070W, strain DAK1, active compounds read low 0.199 | S. cerevisiae deletion strains, locus YMR001C, strain CDC5, active compounds read low 0.87 | S. cerevisiae deletion strains, locus YMR205C, strain PFK2 (second series), active compounds read low 0.229 | S. cerevisiae deletion strains, locus YMR277W, strain FCP1, active compounds read low 0.827 | S. cerevisiae deletion strains, locus YNL006W, strain LST8, active compounds read low 0.501 | S. cerevisiae deletion strains, locus YNL020C, strain ARK1, active compounds read low 0.189 | S. cerevisiae deletion strains, locus YNL161W, strain CBK1, active compounds read low 0.869 | S. cerevisiae deletion strains, locus YNL183C, strain NPR1, active compounds read low 0.341 | S. cerevisiae deletion strains, locus YNL207W, strain RIO2, active compounds read low 0.865 | S. cerevisiae deletion strains, locus YNL222W, strain SSU72, active compounds read low 0.861 | S. cerevisiae deletion strains, locus YNL307C, strain MCK1 (second series), active compounds read low 0.162 | S. cerevisiae deletion strains, locus YOL078W, strain AVO1, active compounds read low 0.807 | S. cerevisiae deletion strains, locus YOL136C, strain PFK27, active compounds read low 0.165 | S. cerevisiae deletion strains, locus YOR061W, strain CKA2, active compounds read low 0.217 | S. cerevisiae deletion strains, locus YOR119C, strain RIO1, active compounds read low 0.325 | S. cerevisiae deletion strains, locus YOR231W, strain MKK1, active compounds read low 0.211 | S. cerevisiae deletion strains, locus YOR329C, strain SCD5, active compounds read low 0.88 | S. cerevisiae deletion strains, locus YPL031C, strain PHO85, active compounds read low 0.21 | S. cerevisiae deletion strains, locus YPL153C, strain RAD53, active compounds read low 0.16 | S. cerevisiae deletion strains, locus YPL204W, strain HRR25, active compounds read low 0.202 | S. cerevisiae deletion strains, locus YPL209C, strain IPL1, active compounds read low 0.872 | S. cerevisiae deletion strains, locus YPL256C, strain CLN2, active compounds read low 0.393 | S. cerevisiae deletion strains, locus YPR025C, strain CCL1, active compounds read low 0.881 | S. cerevisiae deletion strains, strain TSCII, active compounds read low 0.706
